What all share (details): primary human HUVEC with PBMC; actives raise or lower the signal
Experiment [1] in a line: BSK_LPS_PGE2: BioMAP Diversity Plus: LPS Assay for Prostaglandin E2 (PGE2) Biomarker Activity (AID 2283082).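 For AC50: secreted prostaglandin E2 measured by ELISA in LPS-stimulated co-culture.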 The method, boiled down:
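ELISA read-out of PGE2 from human umbilical vein endothelial cells co-cultured with peripheral blood mononuclear cells under LPS, 24 h post-dose. Gain or loss of signal scored relative to DMSO baseline.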

Read-out in experiment [2]: Macrophage colony-stimulating factor (MCSF), CSF1 (gene 1435)
Briefly: BSK_LPS_MCSF: BioMAP Diversity Plus: LPS Assay for Macrophage colony-stimulating factor (MCSF) Biomarker Activity (AID 2283083). The method, boiled down:
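HUVEC + PBMC co-culture (human primary), 24 h post-dose; M-CSF by ELISA; gain/loss of signal fitted bidirectionally vs DMSO baseline.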

Read-out in experiment [3]: Tissue Factor, F3 (gene 2152)
The experiment in a line: BSK_LPS_TissueFactor: BioMAP Diversity Plus: LPS Assay for Tissue Factor Biomarker Activity (AID 2283084). The procedure, abridged: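 HUVEC/PBMC co-culture, LPS-activated; CD142 ELISA read 24 h post-dose; bidirectional curve fit vs DMSO negative control.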

Read-out in experiment [4]: Tumor necrosis factor (Homo sapiens) (UniProt P01375)
Briefly: BSK_LPS_TNFa: BioMAP Diversity Plus: LPS Assay for Tumour Necrosis Factor alpha (TNFa) Biomarker Activity (AID 2283085).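 For AC50: TNFa protein level quantified by ELISA in the co-culture.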 The procedure, abridged: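 HUVEC/PBMC co-culture, LPS-stimulated; 24 h post-dose; TNFa by ELISA; gain or loss of signal fitted bidirectionally vs DMSO baseline.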

Read-out in experiment [5]: Vascular cell adhesion molecule 1 (VCAM1), VCAM1 (gene 7412)
The experiment in a line: BSK_LPS_VCAM1: BioMAP Diversity Plus: LPS Assay for Vascular cell adhesion molecule 1 (VCAM1) Biomarker Activity (AID 2283086). The method, boiled down:
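ELISA read-out of VCAM-1 at 24 h post-dosing in an LPS-driven HUVEC/PBMC primary human co-culture; gain or loss of signal fitted bidirectionally against DMSO baseline. Cytotoxicity tracked in parallel cultures by SRB total-protein staining.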

Read-out in experiment [6]: CD38, CD38 (gene 952)
The experiment in a line: BSK_SAg_CD38: BioMAP Diversity Plus: SAg Assay for CD38 Biomarker Activity (AID 2283087). The method, boiled down: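 Measures CD38 on a human endothelial/PBMC co-culture driven by SEB and TSST-1, 24 h after compound exposure, using ELISA with fluorescence detection; DMSO defines baseline for bidirectional curve fitting.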

Read-out in experiment [7]: CD40, CD40 (gene 958)
Briefly: BSK_SAg_CD40: BioMAP Diversity Plus: SAg Assay for CD40 Biomarker Activity (AID 2283088). The method, boiled down: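 HUVEC/PBMC co-culture, 24 h post-dose; CD40 by ELISA, fluorescence intensity; bidirectional fit vs DMSO negative control.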

Read-out in experiment [8]: CD69, CD69 (gene 969)
Briefly: BSK_SAg_CD69: BioMAP Diversity Plus: SAg Assay for CD69 Biomarker Activity (AID 2283089).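 For AC50: cell surface CD69 protein quantified by ELISA with fluorescence detection.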 The method, boiled down:
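Values derive from bidirectional fitting relative to DMSO vehicle. Cells: umbilical vein endothelium plus peripheral blood mononuclear cells, treated 24 h before fluorescent ELISA for CD69.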

Read-out in experiment [9]: Monocyte Chemoattractant Protein-1 (MCP1), CCL2 (gene 6347)
The experiment in a line: BSK_SAg_MCP1: BioMAP Diversity Plus: SAg Assay for Monocyte Chemoattractant Protein-1 (MCP1) Biomarker Activity (AID 2283090). The method, boiled down: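 Values derive from bidirectional fitting of ELISA-measured MCP1 against DMSO controls. Readings were taken 24 h after dosing human vascular endothelial cells co-cultured with peripheral blood mononuclear cells under superantigen stimulation.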

Read-out in experiment [10]: E-selectin (Homo sapiens) (UniProt P16581)
The experiment in a line: BSK_SAg_Eselectin: BioMAP Diversity Plus: SAg Assay for Eselectin Biomarker Activity (AID 2283091). The method, boiled down:
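E-selectin ELISA readout at 24 h post-dosing in human umbilical vein endothelial cell/PBMC co-culture; gain or loss of signal fitted relative to DMSO baseline.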

“And” between values parts separate entries of the source, which are not always exact repeats. Equal values may be shown once. Some structures have more than one record in an assay (separate samples or runs), and their calls can disagree. The source made the active and inactive calls. Rule for the calls: active = hit-call score of the fitted dose curve at least 0.9, where 1 is the maximum; inactive = score below 0.9.

Tumor necrosis factor (Homo sapiens), sequence (P01375 whole entry, looked up): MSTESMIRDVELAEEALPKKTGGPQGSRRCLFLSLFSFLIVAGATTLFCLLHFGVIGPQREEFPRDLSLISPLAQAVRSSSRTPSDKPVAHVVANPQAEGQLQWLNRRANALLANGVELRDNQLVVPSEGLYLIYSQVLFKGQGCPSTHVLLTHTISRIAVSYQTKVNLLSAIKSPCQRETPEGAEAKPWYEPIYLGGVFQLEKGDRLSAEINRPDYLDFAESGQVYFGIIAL
E-selectin (Homo sapiens), sequence (P16581 whole entry, looked up): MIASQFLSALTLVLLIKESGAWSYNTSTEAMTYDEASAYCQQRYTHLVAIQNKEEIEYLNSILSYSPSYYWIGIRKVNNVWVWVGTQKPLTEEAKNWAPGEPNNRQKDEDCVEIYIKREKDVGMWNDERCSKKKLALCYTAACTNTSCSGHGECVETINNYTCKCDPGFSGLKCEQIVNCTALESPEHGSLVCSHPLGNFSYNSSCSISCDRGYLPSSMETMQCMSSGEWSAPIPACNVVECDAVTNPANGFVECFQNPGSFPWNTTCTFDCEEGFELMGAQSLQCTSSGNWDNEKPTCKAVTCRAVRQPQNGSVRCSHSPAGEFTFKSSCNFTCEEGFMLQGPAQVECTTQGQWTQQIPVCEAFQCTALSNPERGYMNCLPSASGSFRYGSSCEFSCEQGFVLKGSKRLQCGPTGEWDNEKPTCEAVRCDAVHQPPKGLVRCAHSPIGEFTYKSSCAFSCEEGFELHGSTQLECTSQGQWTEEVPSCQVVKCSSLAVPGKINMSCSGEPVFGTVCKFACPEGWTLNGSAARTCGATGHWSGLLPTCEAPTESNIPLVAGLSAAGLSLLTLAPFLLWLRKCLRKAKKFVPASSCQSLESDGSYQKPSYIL

In the case of `CCOC(=O)CC(CC(=O)OCC)(OC(C)=O)C(=O)OCC`, the result in experiment [1], in experiment [2], in experiment [3], in [4], in [5] and in experiment [6] was inactive. The result in experiment [7], in [8], in [9] and in experiment [10] was inactive.

Turning to `COC(=O)CC(=O)OC`, the outcome in experiment [1], in experiment [2], in experiment [3], in experiment [4], in experiment [5] and in experiment [6] was inactive. Further, the result in experiment [7], in experiment [8], in [9] and in [10] was inactive.

For `CCOCCO`, the result in experiment [1], in experiment [2], in [3], in [4], in experiment [5] and in experiment [6] was inactive. Further, the outcome in experiment [7], in [8], in experiment [9] and in experiment [10] was inactive.

Regarding `Oc1ccc2c(c1)-c1ccccc1C2`, the AC50 in experiment [1] was 13.2 µM (active); in experiment [4], 0.334 µM (active); in [7], 24.8 µM (active). Further, the outcome in experiment [2], in experiment [3], in experiment [5], in [6], in experiment [8] and in experiment [9] was inactive. Further, the outcome in experiment [10] was inactive.

For `COc1ccc(-n2nc(C(F)F)cc2-c2ccc(S(C)=O)cc2)cc1` (centres undefined), the AC50 in [1] is 0.342 µM (active); in experiment [4] it was 2.57 µM (active); in [8] it was 2.28 µM (active); in [9], 1.13 µM (active); in [10], 1.21 µM (active). For the same compound, the result in experiment [2], in experiment [3], in experiment [5], in [6] and in experiment [7] was inactive.

Turning to `Cn1cnc([N+](=O)[O-])c1Sc1ncnc2nc[nH]c12`, the result in experiment [1], in experiment [2], in experiment [3], in [4], in experiment [6] and in experiment [7] was inactive. The result in experiment [8] and in experiment [9] was inactive. For the same compound, the AC50 in experiment [2] is 20.3 µM (active) and 5.64 µM (active); in [4] it was 19.2 µM (active) and 15.7 µM (active); in experiment [5], 25.3 µM (active) and 6.4 µM (active) and 13.7 µM (active); in experiment [6] it was 12.1 µM (active); in experiment [7], 13.3 µM (active) and 8.21 µM (active); in experiment [9], 19.9 µM (active) and 12.6 µM (active). In addition, the AC50 in experiment [10] is 6.91 µM (active) and 12.6 µM (active) and 16.9 µM (active).

Consider `CC[C@H](C)C(=O)O[C@H]1C[C@@H](C)C=C2C=C[C@H](C)[C@H](CC[C@@H]3C[C@@H](O)CC(=O)O3)[C@H]21`, for which the result in [1] and in experiment [3] was inactive. Moreover, the AC50 in experiment [2] is 34 µM (active); in [4], 33.5 µM (active); in experiment [5], 30.8 µM (active); in experiment [6] it was 29.8 µM (active); in experiment [7], 12.5 µM (active); in experiment [8], 13.8 µM (active). Further, the AC50 in experiment [9] was 33.7 µM (active).

In the case of `CCCCC(CC)COC(=O)c1ccc(C(=O)OCC(CC)CCCC)cc1` (centres undefined), the outcome in experiment [1], in [2], in experiment [3], in [4], in experiment [5] and in experiment [6] was inactive. Moreover, the outcome in [7], in experiment [8], in [9] and in experiment [10] was inactive.

Take `O=C1OC(=O)C2C3C=CC(C3)C12` (centres undefined): the result in [1], in experiment [2], in experiment [3], in experiment [4], in [5] and in experiment [6] was inactive. The result in [7], in experiment [8], in experiment [9] and in experiment [10] was inactive.

The record behind these values is PubChem BioAssay (EPA / NIEHS).
